# ± gives the standard deviation of the averaged measurements.
# Test system: lanierone-responsive B-neuron OSN class (ItypOR36)
# Assay: net action potential response of lanierone B-neuron (blank-subtracted) (spikes/s (Hz)); higher = stronger excitation
# Conditions: 10 µg on filter paper, neuron: B neuron (small spike amplitude)
# Procedure: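 Single sensillum recordings from antennal olfactory sensilla of live adult Ips typographus. Each compound was 10 µg in paraffin oil, delivered as a 0.5 s puff. Net response = spikes in the first 0.5 s of response minus the 0.5 s pre-stimulus count, doubled to give Hz, with blank response subtracted. Values are for the small-spike lanierone-responsive B-neuron (putatively expressing ItypOR36), recorded in sensilla co-housing the A-neuron class; N = 1-4, averaged.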
# [1] = co-localized A-neuron class: (4S)-cis-verbenol
# [2] = co-localized A-neuron class: (5S,7S)-trans-conophthorin
# [3] = co-localized A-neuron class: (+)-isopinocamphone
# [4] = co-localized A-neuron class: (+)-trans-4-thujanol
# [5] = co-localized A-neuron class: ipsdienol
# [6] = co-localized A-neuron class: myrcene
# [7] = co-localized A-neuron class: p-cymene
Compound,net action potential response [1],net action potential response [2],net action potential response [3],net action potential response [4],net action potential response [5],net action potential response [6],net action potential response [7]
C=CCc1ccc(OC)cc1 [Estragole],1.33 ± 7.6,0 ± 7.8,0 ± 2,0 ± 4.3,4 ± 5.3,-8,-2.67 ± 1.1
Cc1ccccc1 [Toluene],2 ± 4,-1 ± 5,-4,1 ± 1.1,-2 ± 3.5,0,0
O=Cc1ccccc1 [Benzaldehyde],0 ± 3.5,0.667 ± 1.1,-2.67 ± 3.1,-2.5 ± 10,2 ± 7.2,-6,0

# From the supplement of paper PMC11577813, “Eurasian spruce bark beetle detects lanierone using a highly expressed specialist odorant receptor, present in several functional sensillum types” (BMC Biology, 2024)
